# Assay results as given in the supplement of paper PMC6411743.
# ± gives the standard deviation of the averaged measurements. Of roughly 5,400 targets only a part is listed; those with the largest changes were picked by preference.
# Compound: Nc1nc2c(ncn2[C@@H]2O[C@H](COP(=O)(O)OP(=O)(O)OP(=O)(O)O)[C@@H](O)[C@H]2O)c(=O)[nH]1 [guanosine triphosphate]
# Assay: NP40-soluble protein abundance relative to vehicle (solubility fold change) (ratio); higher = more soluble protein in presence of GTP
# Summary of the method: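 Crude Jurkat lysate, prepared by Dounce homogenisation, was exposed to eight concentrations from 0.1 to 10 mM for 10 min at room temperature and then 3 min at 37 °C. Solubilisation used 0.8% NP40 with benzonase for 60 min at 4 °C, followed by ultracentrifugation and TMT labelling of the supernatant for LC-MS/MS. After vsn normalisation of intensities, each value is the fold change against the detergent-processed vehicle within each replicate, across three independent experiments.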
# UniProt P46109, sequence (P46109 whole entry): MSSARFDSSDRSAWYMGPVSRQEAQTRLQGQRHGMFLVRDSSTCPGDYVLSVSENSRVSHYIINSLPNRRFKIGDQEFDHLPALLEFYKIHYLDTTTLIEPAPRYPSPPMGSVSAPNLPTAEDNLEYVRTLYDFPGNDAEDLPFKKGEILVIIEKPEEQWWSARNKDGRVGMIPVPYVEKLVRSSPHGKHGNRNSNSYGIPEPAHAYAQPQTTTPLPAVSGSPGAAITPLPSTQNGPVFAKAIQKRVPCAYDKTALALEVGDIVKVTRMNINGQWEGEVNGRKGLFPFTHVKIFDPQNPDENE
# UniProt Q02241, sequence (Q02241 whole entry, one chain of several): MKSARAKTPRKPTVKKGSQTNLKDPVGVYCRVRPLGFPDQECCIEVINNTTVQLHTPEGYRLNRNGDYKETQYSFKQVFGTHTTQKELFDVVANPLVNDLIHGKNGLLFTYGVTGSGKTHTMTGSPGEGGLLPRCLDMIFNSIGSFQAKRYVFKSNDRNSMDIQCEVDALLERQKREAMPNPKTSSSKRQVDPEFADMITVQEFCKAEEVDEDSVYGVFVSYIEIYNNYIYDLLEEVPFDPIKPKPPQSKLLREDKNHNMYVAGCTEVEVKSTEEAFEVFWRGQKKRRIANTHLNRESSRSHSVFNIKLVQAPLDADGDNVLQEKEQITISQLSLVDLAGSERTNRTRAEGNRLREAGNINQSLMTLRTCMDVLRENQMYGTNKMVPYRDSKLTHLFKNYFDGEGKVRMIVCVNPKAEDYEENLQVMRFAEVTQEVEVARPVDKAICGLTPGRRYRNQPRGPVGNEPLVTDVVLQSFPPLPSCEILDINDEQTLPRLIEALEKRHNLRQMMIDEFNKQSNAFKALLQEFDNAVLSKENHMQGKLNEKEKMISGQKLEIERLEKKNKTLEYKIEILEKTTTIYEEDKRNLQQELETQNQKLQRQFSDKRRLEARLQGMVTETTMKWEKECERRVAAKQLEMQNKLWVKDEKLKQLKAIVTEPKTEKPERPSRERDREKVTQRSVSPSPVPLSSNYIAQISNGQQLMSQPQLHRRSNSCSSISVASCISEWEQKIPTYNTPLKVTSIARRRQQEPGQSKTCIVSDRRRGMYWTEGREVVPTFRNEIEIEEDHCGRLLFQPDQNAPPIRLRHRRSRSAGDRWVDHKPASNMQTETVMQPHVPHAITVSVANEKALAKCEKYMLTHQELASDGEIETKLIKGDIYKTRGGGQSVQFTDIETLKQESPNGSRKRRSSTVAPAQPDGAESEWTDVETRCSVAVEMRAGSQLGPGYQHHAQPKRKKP
# UniProt O43665, sequence (O43665 whole entry): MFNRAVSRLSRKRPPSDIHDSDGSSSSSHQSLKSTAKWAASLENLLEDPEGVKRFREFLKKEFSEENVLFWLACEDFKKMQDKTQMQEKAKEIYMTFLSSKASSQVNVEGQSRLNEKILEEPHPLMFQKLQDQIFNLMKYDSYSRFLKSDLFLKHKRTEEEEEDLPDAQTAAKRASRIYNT
# UniProt O14776, sequence (O14776 whole entry): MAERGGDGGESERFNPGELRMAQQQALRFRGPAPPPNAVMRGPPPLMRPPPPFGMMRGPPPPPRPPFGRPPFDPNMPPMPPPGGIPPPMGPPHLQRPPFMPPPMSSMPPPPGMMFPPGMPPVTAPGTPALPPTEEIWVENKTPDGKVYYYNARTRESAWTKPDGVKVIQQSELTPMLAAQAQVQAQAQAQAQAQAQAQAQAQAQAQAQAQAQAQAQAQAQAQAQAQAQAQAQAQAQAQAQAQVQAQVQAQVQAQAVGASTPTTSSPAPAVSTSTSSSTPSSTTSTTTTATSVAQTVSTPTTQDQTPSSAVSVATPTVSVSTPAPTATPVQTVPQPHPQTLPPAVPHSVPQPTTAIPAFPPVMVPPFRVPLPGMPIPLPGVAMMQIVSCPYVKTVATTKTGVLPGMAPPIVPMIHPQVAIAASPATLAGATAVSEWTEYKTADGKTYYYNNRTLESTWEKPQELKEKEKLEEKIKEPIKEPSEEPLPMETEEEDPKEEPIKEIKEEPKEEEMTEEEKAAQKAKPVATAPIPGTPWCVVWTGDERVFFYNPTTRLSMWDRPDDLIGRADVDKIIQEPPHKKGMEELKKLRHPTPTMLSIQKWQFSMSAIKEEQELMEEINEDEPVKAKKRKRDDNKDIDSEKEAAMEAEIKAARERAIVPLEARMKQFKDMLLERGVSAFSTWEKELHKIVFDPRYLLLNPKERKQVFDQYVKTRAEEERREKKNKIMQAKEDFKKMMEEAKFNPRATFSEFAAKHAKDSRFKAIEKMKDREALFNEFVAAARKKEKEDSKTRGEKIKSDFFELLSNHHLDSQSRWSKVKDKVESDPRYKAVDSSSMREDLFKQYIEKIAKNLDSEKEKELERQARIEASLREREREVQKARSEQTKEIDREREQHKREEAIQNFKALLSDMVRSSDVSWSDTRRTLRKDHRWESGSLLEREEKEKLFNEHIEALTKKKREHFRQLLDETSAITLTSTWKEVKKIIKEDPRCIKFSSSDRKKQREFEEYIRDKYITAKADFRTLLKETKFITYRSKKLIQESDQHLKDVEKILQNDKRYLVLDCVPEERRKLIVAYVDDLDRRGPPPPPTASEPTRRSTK
# UniProt O15042, sequence (O15042 whole entry, one chain of several): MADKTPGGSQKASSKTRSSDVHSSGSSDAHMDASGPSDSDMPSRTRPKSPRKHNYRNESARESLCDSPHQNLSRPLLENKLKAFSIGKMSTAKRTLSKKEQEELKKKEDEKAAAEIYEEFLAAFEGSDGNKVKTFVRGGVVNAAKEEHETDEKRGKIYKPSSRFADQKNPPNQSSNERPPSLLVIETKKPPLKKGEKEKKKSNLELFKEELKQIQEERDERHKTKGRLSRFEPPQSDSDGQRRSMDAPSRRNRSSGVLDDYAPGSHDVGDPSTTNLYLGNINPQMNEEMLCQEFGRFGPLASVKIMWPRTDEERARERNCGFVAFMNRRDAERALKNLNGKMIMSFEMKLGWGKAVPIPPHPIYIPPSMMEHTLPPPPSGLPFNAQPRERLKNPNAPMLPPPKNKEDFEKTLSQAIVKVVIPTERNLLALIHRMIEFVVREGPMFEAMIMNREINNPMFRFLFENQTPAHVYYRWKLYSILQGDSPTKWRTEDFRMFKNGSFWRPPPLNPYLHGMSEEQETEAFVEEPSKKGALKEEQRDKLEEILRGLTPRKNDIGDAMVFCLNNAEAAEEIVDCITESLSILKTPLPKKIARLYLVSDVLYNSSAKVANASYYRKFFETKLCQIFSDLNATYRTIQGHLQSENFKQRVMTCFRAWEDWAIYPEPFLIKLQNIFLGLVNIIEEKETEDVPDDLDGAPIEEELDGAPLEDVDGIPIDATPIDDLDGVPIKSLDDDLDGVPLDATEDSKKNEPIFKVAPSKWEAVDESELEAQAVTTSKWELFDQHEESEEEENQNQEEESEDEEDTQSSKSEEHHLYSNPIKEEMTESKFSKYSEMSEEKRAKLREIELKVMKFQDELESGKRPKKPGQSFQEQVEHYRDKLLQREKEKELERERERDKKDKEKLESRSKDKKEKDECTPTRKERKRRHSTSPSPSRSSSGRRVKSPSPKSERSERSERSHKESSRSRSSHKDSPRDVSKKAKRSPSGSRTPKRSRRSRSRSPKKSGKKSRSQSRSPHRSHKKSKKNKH
# UniProt O43181, sequence (O43181 whole entry): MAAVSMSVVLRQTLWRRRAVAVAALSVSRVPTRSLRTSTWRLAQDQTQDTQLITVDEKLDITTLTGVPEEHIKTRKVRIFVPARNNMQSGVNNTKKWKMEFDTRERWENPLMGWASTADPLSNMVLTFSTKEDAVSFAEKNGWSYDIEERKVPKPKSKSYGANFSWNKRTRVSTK
# UniProt Q96SW2, sequence (Q96SW2 whole entry, one chain of several): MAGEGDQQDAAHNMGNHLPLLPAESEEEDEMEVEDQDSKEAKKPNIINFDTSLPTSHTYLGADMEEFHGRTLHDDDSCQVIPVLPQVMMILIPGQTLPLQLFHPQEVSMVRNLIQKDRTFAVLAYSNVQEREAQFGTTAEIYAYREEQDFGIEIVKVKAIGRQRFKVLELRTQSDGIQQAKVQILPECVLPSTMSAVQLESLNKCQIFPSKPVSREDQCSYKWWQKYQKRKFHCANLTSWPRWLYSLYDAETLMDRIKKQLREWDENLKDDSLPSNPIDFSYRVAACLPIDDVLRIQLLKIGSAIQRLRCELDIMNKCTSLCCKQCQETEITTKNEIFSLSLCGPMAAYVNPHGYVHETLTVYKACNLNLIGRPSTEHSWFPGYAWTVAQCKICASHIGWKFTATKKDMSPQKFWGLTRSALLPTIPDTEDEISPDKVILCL
# UniProt Q01081, sequence (Q01081 whole entry, looked up, other chains not shown): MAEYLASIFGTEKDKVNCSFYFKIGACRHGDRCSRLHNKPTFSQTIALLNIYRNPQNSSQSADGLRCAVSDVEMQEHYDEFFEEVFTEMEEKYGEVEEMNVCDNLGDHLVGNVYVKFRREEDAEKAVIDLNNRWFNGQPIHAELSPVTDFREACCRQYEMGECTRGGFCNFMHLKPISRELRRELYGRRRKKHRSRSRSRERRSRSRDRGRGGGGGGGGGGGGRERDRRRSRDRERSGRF
# UniProt P16949, sequence (P16949 whole entry): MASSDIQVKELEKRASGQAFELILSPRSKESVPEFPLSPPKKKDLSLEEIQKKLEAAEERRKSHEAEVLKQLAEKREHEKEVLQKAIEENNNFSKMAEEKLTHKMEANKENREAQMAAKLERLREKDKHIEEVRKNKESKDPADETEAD
# UniProt P10768, sequence (P10768 whole entry): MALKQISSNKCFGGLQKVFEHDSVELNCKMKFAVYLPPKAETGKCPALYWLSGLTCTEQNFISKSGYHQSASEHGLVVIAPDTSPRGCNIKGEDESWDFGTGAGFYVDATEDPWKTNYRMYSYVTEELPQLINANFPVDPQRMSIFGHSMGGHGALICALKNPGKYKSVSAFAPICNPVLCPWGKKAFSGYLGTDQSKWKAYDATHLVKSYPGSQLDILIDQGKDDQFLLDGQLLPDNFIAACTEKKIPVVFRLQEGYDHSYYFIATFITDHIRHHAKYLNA
Target,NP40-soluble protein abundance (concentration: 0.1mM),NP40-soluble protein abundance (concentration: 0.5mM),NP40-soluble protein abundance (concentration: 1mM),NP40-soluble protein abundance (concentration: 2mM),NP40-soluble protein abundance (concentration: 4mM),NP40-soluble protein abundance (concentration: 6mM),NP40-soluble protein abundance (concentration: 8mM),NP40-soluble protein abundance (concentration: 10mM)
UniProt O94906|O94906-2,1.06 ± 0.055,1.17 ± 0.086,1.26 ± 0.17,1.42 ± 0.27,1.66 ± 0.44,1.91 ± 0.46,2.23 ± 0.58,2.34 ± 0.6
UniProt P25705|P25705-2,0.981 ± 0.022,1.04 ± 0.057,0.998 ± 0.062,1.01 ± 0.087,0.986 ± 0.088,1.03 ± 0.11,1.01 ± 0.11,0.995 ± 0.098
UniProt P17812,1.04 ± 0.085,1.03 ± 0.089,0.924 ± 0.05,0.916 ± 0.096,0.904 ± 0.077,0.883 ± 0.076,0.864 ± 0.041,0.819 ± 0.086
ARID1A (UniProt O14497),0.993 ± 0.031,1.06 ± 0.016,1.08 ± 0.055,1.08 ± 0.084,1.1 ± 0.1,1.12 ± 0.12,1.16 ± 0.17,1.13 ± 0.17
P15531-2|P22392-2|Q32Q12 (UniProt Q32Q12+P22392+P15531),0.983 ± 0.029,0.946 ± 0.049,0.903 ± 0.045,0.909 ± 0.068,0.9 ± 0.017,0.878 ± 0.04,0.822 ± 0.06,0.839 ± 0.025
PYGB (UniProt P11216),1.11 ± 0.12,1.19 ± 0.21,1.2 ± 0.28,1.45 ± 0.5,1.71 ± 0.63,1.78 ± 0.69,1.75 ± 0.61,1.79 ± 0.67
UniProt P50395|Q5SX86,0.966 ± 0.022,0.999 ± 0.023,0.916 ± 0.02,0.899 ± 0.0095,0.882 ± 0.012,0.89 ± 0.017,0.859 ± 0.04,0.829 ± 0.057
ESD (UniProt P10768),0.959 ± 0.015,0.958 ± 0.032,0.924 ± 0.032,0.876 ± 0.025,0.882 ± 0.034,0.897 ± 0.04,0.875 ± 0.044,0.839 ± 0.059
H2AFX (UniProt P16104),0.94 ± 0.014,0.955 ± 0.036,1.07 ± 0.068,1.13 ± 0.075,1.2 ± 0.088,1.48 ± 0.16,1.44 ± 0.13,2.26 ± 0.46
GLRX3 (UniProt O76003),0.92 ± 0.052,0.946 ± 0.058,0.934 ± 0.068,0.882 ± 0.088,0.864 ± 0.075,0.885 ± 0.085,0.885 ± 0.035,0.871 ± 0.081
J3KNZ9 (UniProt Q9HAH7),1.01 ± 0.12,0.933 ± 0.095,0.978 ± 0.056,0.984 ± 0.061,0.971 ± 0.051,1.01 ± 0.05,1.02 ± 0.015,1.01 ± 0.061
UniProt O43865,0.969 ± 0.025,0.99 ± 0.044,0.959 ± 0.057,0.944 ± 0.025,0.914 ± 0.021,0.955 ± 0.029,0.973 ± 0.056,0.98 ± 0.047
H7BYN4|Q02241|Q02241-2|Q02241-3 (UniProt Q02241),1.1 ± 0.048,1.03 ± 0.036,1.0707 ± 0.00082,1.09 ± 0.021,1.114 ± 0.0076,1.13 ± 0.046,1.12 ± 0.084,1.09 ± 0.041
CRKL (UniProt P46109),0.973 ± 0.029,0.958 ± 0.058,0.967 ± 0.092,0.932 ± 0.073,0.921 ± 0.076,0.906 ± 0.089,0.923 ± 0.093,0.876 ± 0.086
UniProt P06239|P06239-3,1.013 ± 0.0087,1.04 ± 0.034,0.994 ± 0.022,1 ± 0.032,1 ± 0.023,0.963 ± 0.015,0.929 ± 0.026,0.919 ± 0.039
UniProt O43399|O43399-5|O43399-7,0.814 ± 0.11,0.76 ± 0.039,1 ± 0.15,0.946 ± 0.028,0.91 ± 0.03,0.916 ± 0.033,0.875 ± 0.16,1.08 ± 0.15
UniProt P06729,0.895 ± 0.023,0.902 ± 0.035,0.912 ± 0.02,0.88 ± 0.072,0.852 ± 0.038,0.89 ± 0.053,0.893 ± 0.036,0.903 ± 0.039
UniProt O43665|O43665-2|O43665-3,0.802 ± 0.079,0.748 ± 0.035,0.872 ± 0.14,0.865 ± 0.068,0.791 ± 0.038,0.837 ± 0.034,0.79 ± 0.089,0.909 ± 0.14
J3QQJ5|Q9Y2L5 (UniProt Q9Y2L5),1.09 ± 0.062,1.1 ± 0.12,1.05 ± 0.091,1.03 ± 0.11,1 ± 0.14,0.989 ± 0.13,1.01 ± 0.12,0.981 ± 0.13
ARPC1B (UniProt O15143),1 ± 0.045,1.04 ± 0.056,0.933 ± 0.034,0.942 ± 0.062,0.928 ± 0.056,0.948 ± 0.04,0.923 ± 0.017,0.887 ± 0.012
UniProt O14776|O14776-2,0.97 ± 0.042,0.962 ± 0.056,0.979 ± 0.047,0.953 ± 0.083,0.989 ± 0.079,1.01 ± 0.084,1.05 ± 0.05,1.04 ± 0.071
UniProt O15042|O15042-2|E7ET15,1 ± 0.011,1.08 ± 0.013,1.15 ± 0.05,1.18 ± 0.094,1.24 ± 0.13,1.32 ± 0.14,1.4 ± 0.22,1.37 ± 0.23
POLR2E (UniProt P19388),1.06 ± 0.11,1.09 ± 0.11,1.15 ± 0.16,1.19 ± 0.18,1.22 ± 0.18,1.19 ± 0.19,1.16 ± 0.16,1.11 ± 0.16
STMN1 (UniProt P16949),0.911 ± 0.0092,0.899 ± 0.048,0.994 ± 0.014,0.909 ± 0.042,0.85 ± 0.069,0.935 ± 0.1,0.971 ± 0.089,0.995 ± 0.041
P0DN76|Q01081|Q01081-2 (UniProt Q01081+P0DN76),1.23 ± 0.074,1.61 ± 0.28,1.64 ± 0.32,1.67 ± 0.32,1.71 ± 0.36,1.78 ± 0.4,1.79 ± 0.45,1.76 ± 0.38
J3QT87|Q96SW2|Q96SW2-2 (UniProt Q96SW2),1.07 ± 0.084,1.07 ± 0.1,0.979 ± 0.034,1.03 ± 0.12,1.05 ± 0.061,1.04 ± 0.1,0.946 ± 0.047,0.931 ± 0.039
NDUFS4 (UniProt O43181),1 ± 0.029,1.047 ± 0.0028,1.08 ± 0.053,1.12 ± 0.1,1.09 ± 0.12,1.1 ± 0.12,1.14 ± 0.18,1.1 ± 0.15
UniProt O75554|O75554-2,1.01 ± 0.045,1.07 ± 0.1,1.08 ± 0.083,1.05 ± 0.12,1.04 ± 0.059,1.09 ± 0.12,1.12 ± 0.072,1.06 ± 0.034
